This note sets out measurements from PubChem BioAssay (EPA / NIEHS).

Molecules are shown by their SMILES. Active and inactive are the calls of the source. How the source made its calls: active means hit-call score of the fitted dose curve at least 0.9, where 1 is the maximum; inconclusive means response in the unintended direction; inactive means score below 0.9.

Sequence of Peroxisome proliferator-activated receptor gamma (Homo sapiens) (P37231 whole entry, looked up, the tested form may be a part): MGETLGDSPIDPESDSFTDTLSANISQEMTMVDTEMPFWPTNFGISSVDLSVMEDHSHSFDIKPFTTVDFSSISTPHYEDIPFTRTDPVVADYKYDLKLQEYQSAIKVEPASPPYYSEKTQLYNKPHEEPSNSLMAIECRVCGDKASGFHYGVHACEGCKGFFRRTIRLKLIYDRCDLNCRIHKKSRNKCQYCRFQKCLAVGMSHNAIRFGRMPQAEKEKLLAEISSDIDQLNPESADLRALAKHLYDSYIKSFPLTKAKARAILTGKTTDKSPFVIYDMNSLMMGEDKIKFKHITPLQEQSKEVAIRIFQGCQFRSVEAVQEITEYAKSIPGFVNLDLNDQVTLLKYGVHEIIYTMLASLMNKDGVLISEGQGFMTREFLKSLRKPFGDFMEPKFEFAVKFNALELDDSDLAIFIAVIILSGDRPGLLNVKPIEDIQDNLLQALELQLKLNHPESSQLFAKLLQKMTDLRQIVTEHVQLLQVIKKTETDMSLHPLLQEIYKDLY

In the test the target is Peroxisome proliferator-activated receptor gamma (Homo sapiens) (UniProt P37231). The test can be described thus: OT_PPARg_PPARgSRC1_1440: Odyssey Thera (OT) 24-hour Protein-Complementation Assay for Peroxisome Proliferator-activated Receptor Gamma/ SRC-1 Co-activator (AID 2283388).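 Further: nuclear to cytoplasmic ratio of reconstituted Venus YFP fluorescence in fixed imaged cells.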 An outline of the steps:
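Transient HEK293T, YFP fragments 1-158/159-239 (mutant IFP1/IFP2) fused to PPARg/SRC-1; 24 h dosing; fix 4% formaldehyde, Draq5; Opera imaging 488/635 nm; N/C ratio, gain vs DMSO.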
`CCC1(C)NC(=O)NC1=O` (stereo not drawn): the outcome was inactive.
On to `O=C1NC2NC(=O)NC2N1` (stereo not drawn), for which the call was inactive.
As for `O=C(c1ccccc1)C(O)c1ccccc1` (stereo not drawn), the call was inactive.
For the molecule `Cc1ccc(S(=O)(=O)Oc2ccc(N=Nc3ccc(-c4ccc(N=Nc5c(O)ccc6cc(S(=O)(=O)O)cc(S(=O)(=O)O)c56)c(C)c4)cc3C)cc2)cc1`, the molecule was called inactive.
Regarding `C=C(C)C(=O)OCCOC1CC2CC1C1C=CCC21` (stereo not drawn), the result was inactive.
The same measure for `CCCCCCCC(=O)OCC(O)CO` (stereo not drawn): “inactive”.
As to `CC(C)NCC(O)COc1ccc(CC(N)=O)cc1` (stereo not drawn), the molecule was called inactive.
For the molecule `CCCCC1CCC(O)CC1` (stereo not drawn), the result was inactive.
As for `Oc1ccc2cc(SSc3ccc4cc(O)ccc4c3)ccc2c1`, the molecule was called inactive.
On to `CCOC(=O)C1OC1c1ccccc1` (stereo not drawn), for which the outcome was inactive.
Take `CN1C(=O)c2ccccc2C1=O`: the outcome was inactive.
As for `CCCCCCCCCCCC(=O)OCC(O)CO` (stereo not drawn), the molecule was called inactive.
On to `CC(C)CC(C)CC(O)CC(C)C` (stereo not drawn), for which the outcome was inactive.
As for `Clc1ccc(C(c2ccccc2Cl)C(Cl)Cl)cc1` (stereo not drawn), the molecule was classed as inactive.
As for `CC(C)CCCCCCCCCCCCCCC(=O)O`, the call was inactive.
Consider `O=C(O)c1ccc(O)cc1`, for which the result was inactive.
On to `CCCC(C)=O`, for which the call was inactive.
The same measure for `[O-]n1ccccc1=S.[O-]n1ccccc1=S.[Zn+2]`: “inactive”; for `Nc1ccccc1[N+](=O)[O-]`: “inactive”.
With `CC(C=O)Cc1ccc(C(C)(C)C)cc1` (stereo not drawn), the outcome was inactive.
In the case of `CCCCCCCC/C=C\CCCCCCCC(=O)OCC`, the outcome was inactive.
For `CCCCCC(C)=O`, the call was inactive.
With `CCCCCCCCC=CCCCCCCCC1=NCCN1CCO`, the result was inactive.
In the case of `O=Cc1ccccc1S(=O)(=O)O`, the outcome was inactive.
For `O=C1OC(=O)c2c(Cl)c(Cl)c(Cl)c(Cl)c21`, the call was inactive.
Turning to `CN1CCOCC1`, the molecule was called inactive.
Consider `C#CC(C)(O)CC(C)C` (stereo not drawn), for which the call was inactive.
Consider `CC1CCC(C(C)C)C(O)C1` (stereo not drawn), for which the call was inactive.
Take `O=C(O)CCCCCCCCC(=O)O`: the molecule was classed as inactive.
Turning to `CCCCCCCCSCCO`, the result was inactive.
As to `ON=C1CCCCC1`, the result was inactive.
For `CCCCCCC(CO)CCCC` (stereo not drawn), the molecule was called inactive.
`CCc1cc(Cc2cc(CC)cc(C(C)(C)C)c2O)c(O)c(C(C)(C)C)c1`: the outcome was inactive.
